# Results: PubChem BioAssay (NCI)
# This is part of a sample that, as a whole, favours compounds with a hit. Of some 83,000 tested, about 20% had one in any assay.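 Plates (96-well) were seeded with cells, treated with compound at one concentration, and incubated for 48 hours before percent growth was determined.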 Values without a mark were called inactive. Active and inactive are the calls of the source. How the source made its calls: active means growth percent below 10; inactive means the rest.
# Test system: NCI-H226 lung
# Test: NCI-60 one-dose screen, 48 h (100 = growth as untreated, 0 = no growth, -100 = all killed)
# Details: 10 µM unless noted
row,SMILES,growth
1,CCOc1cc(/C=N\NC(=O)N/N=C/c2ccc(O)c(OCC)c2)ccc1O,55.5%
2,Cc1ccc(C2=C/C(=C/c3ccc(Br)cc3)C(=O)N2CCc2ccc(S(N)(=O)=O)cc2)cc1,97%
3,Clc1ccc(N2CCN(CCCN3CCN(c4cccc(Cl)c4)CC3)CC2)cc1,90.5%
4,CC(C)OC(=O)Nc1cc(F)ccc1F,90.9%
5,C[C@H]1[C@H](C)CC[C@]2(C(=O)N3CCN(C)CC3)CC[C@]3(C)C(=CC[C@@H]4[C@@]5(C)C/C(=C/c6ccco6)C(=O)C(C)(C)[C@@H]5CC[C@]43C)[C@H]12,37.4% [100 µM]
6,CC(C)C1=NOC(=O)C1=Cc1cn(-c2ccccc2)nc1-c1ccc(Br)cc1,93.7%
7,C=C(CN=[N+]=[N-])[C@@H]1CC[C@]2(C)[C@H](CC[C@@H]3[C@H]4[C@H]5OC(=O)[C@@]4(CCC5(C)C)CC[C@]32C)[C@@]1(C)CCC#N,83.1% [100 µM]
8,Nn1c(Nc2ccc(S(=O)(=O)Nc3ncccn3)cc2)nnc(/C=C/c2c(O)ccc3ccccc23)c1=O,78.8%
9,Nc1cc(NN=C(c2ccc(O)cc2)c2ccc(O)cc2)c([N+](=O)[O-])cc1[N+](=O)[O-],61.8%
10,CSc1nc2c(c(=O)n1C)C1(C(=O)N(Cc3ccccc3)c3ccccc31)c1c(nc(SC)n(C)c1=O)N2,74.3%
11,NNC(=O)c1ccc(C(=O)NN)cc1,97.6%
12,COc1cc(Cl)cc(-c2nn(C(=O)NS(=O)(=O)c3ccccc3)cc2-c2ccncc2)c1,69.3%
13,CCN(CC)CC(C)Nc1ccc(C)c2sc3ccccc3c(=O)c12 (stereo not given),74.2%
14,COc1ccc2c3ccnc(C(F)(F)F)c3n(CCCCN)c2c1,52.4%
15,COc1ccc(C2CC(c3cc(OC)c(OC)c(OC)c3)=NN2C(C)=O)cc1OCC(=O)Nc1nc2ccc(C(F)(F)F)cc2s1 (stereo not given),40.2%
16,COC(=O)C(=Cc1ccccc1[N+](=O)[O-])C(=O)OC,97.6%
17,C=CCCCCOc1ccccc1-c1cnc(OCCCCC=C)n1C,92.2%
18,O=C(O)c1cccc(CN2CCN(c3cc4c(cc3F)c(=O)c(C(=O)O)cn4C3CC3)CC2)c1O,106%

row,SMILES,growth
1,Cc1cc(C)c(O)c(CNCCCCCCNCc2cc(C)cc(C)c2O)c1,81.6%
2,Cc1cnc(N)nc1OCC(C)(C)CNC(=O)c1cccc(-c2ccc(S(=O)(=O)Nc3ccc4c(c3)N(C(=O)C3CC3)CCC4)cc2)c1,59.3%
3,CCOc1cc(NC(=O)c2ccccc2)c(OCC)cc1N,106%
4,CCN(CC)c1ccc(/C=C/c2ccc3cc(C)ccc3[n+]2CC)cc1,21.4%
5,O=C1COCCN1c1ccc(NCc2cn(Cc3ccccc3)c3ccccc23)cc1,-40.1% (active)
6,c1nc(N2CCOCC2)c2[nH]ccc2n1,114%
7,O=C(Nc1cccc2cccnc12)c1cc(C(=O)c2ccc(Cl)cc2)n2ccc(-c3ccncc3)cc12,91%
8,COc1cc2c(c(OC)c1)C1c3cc(OC)ccc3NC(=O)N1CC2 (stereo not given),99.3%
9,CC[C@]1(O)CC2CN(CCc3c([nH]c4ccccc34)[C@@](C(=O)OC)(c3cc4c(cc3OC)N(C=O)[C@H]3[C@@](O)(C(=O)OC)[C@H](OC(C)=O)[C@]5(CC)C=CCN6CC[C@]43[C@@H]65)C2)C1 (stereo not given in full),2.28% (active)
10,CC(C)C1=NOC(=O)C1=Cc1cn(-c2ccco2)nc1-c1ccccc1,102%
11,COC(=O)[C@H](CC(C)C)NC(=O)NC(=O)NC(=O)CI,98.5%
12,O=C1NC(=O)C(Cc2ccc(OCc3ccc(-c4cc(F)c(F)c(F)c4)cc3)cc2)S1 (stereo not given),82.5%
13,NC(=O)CC1C=CCC1 (stereo not given),99.4%
14,CC(C)C1=NOC(=O)C1=Cc1cn(-c2ccccc2)nc1-c1ccccc1,95.2%
15,COc1ccc2c(c1)c(-c1noc(C(=O)c3cn(C)c4ncc(Br)cc34)n1)cn2C,26.6%
16,C#C[C@]1(O)CC[C@H]2[C@@H]3CC=C4c5nc(Nc6ccccn6)sc5CC[C@]4(C)[C@H]3CC[C@@]21C,38.1%
17,O=C1CN(Cc2ccc(C(=O)NO)cc2)C(=O)[C@@H](Cc2ccccc2)N1,104%
